# Most compounds without a hit are left out; they make up all but 2.3% or so of the library.
# CHRM1 PAM: positive allosteric modulators of human M1 muscarinic receptor. P11229. CHO-K1 hM1, Fluo-8 calcium fluorescence, ACh EC20; 0% = ACh EC20, 100% = maximal ACh. activation, % at 3 µM. 360,000 compounds, 0.088% hits. AID 588819; in the data active means activation above about 19%, passing the limit was not always enough
# Target sequence (P11229 whole entry, looked up): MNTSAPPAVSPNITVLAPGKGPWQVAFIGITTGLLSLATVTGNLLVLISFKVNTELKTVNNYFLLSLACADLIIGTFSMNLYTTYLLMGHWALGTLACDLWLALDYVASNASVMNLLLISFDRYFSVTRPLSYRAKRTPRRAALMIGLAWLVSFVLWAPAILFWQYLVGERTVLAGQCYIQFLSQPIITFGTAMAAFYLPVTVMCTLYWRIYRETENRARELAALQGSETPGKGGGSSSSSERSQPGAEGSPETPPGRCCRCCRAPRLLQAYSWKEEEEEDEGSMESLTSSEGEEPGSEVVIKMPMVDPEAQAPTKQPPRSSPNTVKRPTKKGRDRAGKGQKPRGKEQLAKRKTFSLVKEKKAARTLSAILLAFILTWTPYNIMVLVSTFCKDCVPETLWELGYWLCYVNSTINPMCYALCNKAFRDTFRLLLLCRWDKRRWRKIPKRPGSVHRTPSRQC
# M1 ag parental: M1 agonist counterscreen hit in parental CHO-K1 cells; Fluo-8 calcium fluorescence; scaled to maximal ATP response, vehicle zero; 360,000 compounds, 0.48% hits; activation, % at 3 µM; in the data active means activation above about 15%;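 further: untransfected CHO-K1 host cells lacking M1 receptor as counterscreen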
# M1 antag: blocks human M1 muscarinic receptor; P11229; CHO-K1 hM1, Fluo-8 calcium fluorescence, ACh EC80 antagonist; inhibition, % at 3 µM; 360,000 compounds, 1.3% hits;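 active means percent inhibition above its own plate's cutoff, namely the mean of that plate's compound wells plus 3 SD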;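 further: peak over basal fluorescence ratio during 140 s after agonist addition; 0% = ACh EC80 plus DMSO and 100% = DMSO alone without agonist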
# M1 PAM parental: counter-screen for M1 PAMs: effect in parental CHO-K1 cells; 360,000 compounds, 0.02% hits; activation, % at 3 µM; AID 602247; ATP EC20, Fluo-8 calcium fluorescence; 0% at ATP EC20, 100% at ATP max;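 active means activation above the run cutoff, the mean activation of all test compounds plus 3 SD, cut at about 40% in these data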;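 further: peak over basal fluorescence ratio in a 140 s read after ATP addition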
# CHO-K1 Ca antag: counter-screen for M1 antagonists: effect in parental CHO-K1 cells; ATP-induced calcium, Fluo-8 fluorescence; inhibition, % at 3 µM; 360,000 compounds, 0.6% hits; AID 602250;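 active means inhibition above a per-plate cutoff, the plate's mean sample inhibition plus 3 SD, cut at about 24% in these data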;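 further: 0% = DMSO plus EC80 ATP and 100% = DMSO alone without ATP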
# CHRM1 agonist: human M1 muscarinic receptor agonism. P11229. activation, % at 3 µM. CHO-K1 hM1, Fluo-8 calcium fluorescence, agonist mode; 0% DMSO, 100% acetylcholine EC100. 360,000 compounds, 0.33% hits. AID 588814;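 active means activation above the run's mean compound activation plus 3 SD, cut at about 16% in these data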;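 further: peak over basal fluorescence ratio within a 140 s kinetic read after compound addition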
# Active calls of the source: *; / = no result given.
SMILES,CHRM1 PAM,M1 ag parental,M1 antag,M1 PAM parental,CHO-K1 Ca antag,CHRM1 agonist
COC(=O)c1cc(S(=O)(=O)N2CCC(c3cc(OC)ccc3OC)C2)c[nH]1 (centres undefined),-11,16*,23,-7,10,5
Cc1c(NC(=O)Nc2ccc(Cl)c(Cl)c2)c(=O)n(-c2ccccc2)n1C,-2,5,40*,1,20,-3
Cc1cc(C(=O)Nc2ccc(Nc3ccccc3)cc2)ccc1[N+](=O)[O-],-2,3,-5,3,-7,-2
C=C1SC(Nc2c(C)cccc2C)=NC12CCCCC2,-25,1,66*,-5,3,-8
CCOC(=O)c1sc(N)nc1C(F)(F)F,8,1,-8,21,-12,-2
COc1ccc(CCn2c(C)cc(C(=O)CSc3nnnn3-c3ccccc3)c2C)cc1,-2,-1,6,-8,24*,-4
Cc1ccc(NC(=O)N2CCCC2C(=O)Nc2nnc(C(C)C)s2)cc1 (centres undefined),8,1,-8,15,-12,-6
COC(=O)c1c(N)sc(C(C)=O)c1C,20,0,0,19,-12,16*
COc1cc([N+](=O)[O-])ccc1NC(=O)NCC1CCN(Cc2ccc(Cl)cc2)CC1,-13,17*,13,19,-14,-7
COc1ccc(C(CC(=O)Nc2nccs2)C(C)C)cc1 (centres undefined),-6,19*,10,3,3,-3
O=C(OCC1CCCN2CCCCC12)c1ccc2c(c1)OCO2 (centres undefined),-19,0,29*,4,7,-9
CCOC(=O)C1=C(CC)Nc2ccccc2N/C1=N\S(=O)(=O)c1cc(Br)ccc1Br,-30,15,34*,-16,33*,-3
COc1ccc(C)cc1NC(=O)CN1CCN(S(=O)(=O)c2ccc3ccccc3c2)CC1,-8,0,22,-11,1,-2
CCOc1ccc(C(C(=O)NCC2CCCO2)N(Cc2cccc(OC)c2)C(=O)c2snc(C(N)=O)c2N)cc1 (centres undefined),2,1,2,-13,3,-2
CNc1ncnc2c1ncn2-c1ccccc1,5,1,-7,21,-11,-2
N#Cc1ccccc1OCc1cccc(S(=O)(=O)N2CCOCC2)c1,-4,4,4,-9,5,-4
Cc1ccccc1-c1cc(C(=O)Nc2sc(C(=O)OC(C)C)c(C)c2C#N)c2ccccc2n1,-16,5,31*,-4,35*,1
COc1ccc(C(O)(CCc2ccccc2)CCN2CCCCC2)cc1 (centres undefined),-33,1,84*,1,-5,-13
COC(=O)/C(=C(O)\C=C\c1ccccc1[N+](=O)[O-])c1nc2ccccc2[nH]1,-5,1,-3,-8,-19,-12
COC(=O)[C@@]1(C)[C@H]2C(=O)N(C)C(=O)[C@H]2[C@H]2CN(C)C(=NC3CCCCC3)N21,-2,0,-6,0,-16,-7
CCC(C)[C@H]1CN=C(N)N1CCc1cccc2ccccc12 (some centres undefined),-28,0,38*,-5,-5,-14
O=c1oc(-c2ccccc2NS(=O)(=O)c2ccccc2)nc2ccccc12,-1,1,3,-6,29*,-4
Cc1ccc(S(=O)(=O)CCN2C=CC(C(F)(F)F)=NCC2)cc1,14,17*,-14,11,2,6
CCCCOc1ccc(/C=C/C(=O)OCC(=O)NC(=O)NCC(C)C)cc1OCC,1,0,5,-7,7,-3
Cc1ccc(S(=O)(=O)n2c(=O)oc3ccccc32)cc1,2,3,-10,11,-1,0
SMILES,CHRM1 PAM,M1 ag parental,M1 antag,M1 PAM parental,CHO-K1 Ca antag,CHRM1 agonist
O=C1NC[C@@H](CCCCN2C[C@H](Cc3ccccc3)N(CC3CCCCC3)C(=O)C2=O)N(Cc2ccccc2)C1=O,/,17*,/,-10,-5,/
CC(NC(=O)Nc1cccc(Cl)c1)C(c1cccs1)N1CCCC1 (centres undefined),-6,14,10,9,5,-7
COc1ccc(C(=O)N2CCc3cc(OC)c(OC)cc3C2c2ccc(OC)c(OC)c2)cc1 (centres undefined),14,0,-6,-8,24*,1
CCN(CC)CCCn1c2c(c(SCC(=O)Nc3cccc(C(C)=O)c3)nc1=O)CCC2,-4,0,-3,-12,6,-5
CCN1CCN(c2ncnc3c2sc(=S)n3-c2ccccc2)CC1,2,2,-6,8,2,-10
O=C(C1=NN[C@@H]2C(=O)N(Cc3ccccc3)C(=O)[C@H]12)c1ccc([N+](=O)[O-])cc1,3,23*,-2,22,-7,0
O=C(Cc1ccc(F)cc1)Nc1nc(-c2ccc(F)cc2)cs1,-30,6,35*,-28,3,-9
CN(Cc1ccc(C(C)(C)C)cc1)C(=O)C1CCN(C(=O)Nc2ccccc2)CC1,2,5,-6,0,-1,-4
COc1ccc(C)cc1NC(=O)c1ccc(S(=O)(=O)N2CCCCC2)cc1,0,1,2,-2,-15,-6
C/C=C/c1ccc(OCC(O)CN(C)Cc2ccc(SC)cc2)c(OC)c1 (centres undefined),-7,8,2,8,-11,-10
COc1ccc(/C=N/N=C2/NC(=O)C(CC(=O)O)S2)cc1OS(=O)(=O)c1ccccc1 (centres undefined),4,0,-6,3,-8,-2
c1ccc(CCNCCOc2ccccc2)cc1,12,15*,-21,2,6,6
O=C(NC(=S)Nc1ccc(F)c(Cl)c1)C1CC1,7,0,-20,21,-11,-5
O=C(N=C1SC2CS(=O)(=O)CC2N1Cc1ccccc1Cl)C1CC1 (centres undefined),18,1,-19,11,-4,0
NC(=O)C[N+]1(CC#CC(O)(c2ccccc2)c2ccccc2)CCCC1,-33,0,92*,5,-8,-13
COc1cccc(NC(=O)CN(C)C(=O)CSc2ccc3c(c2)OCCO3)c1,12,2,-11,-14,5,1
Cc1n[nH]c(=S)n1/N=C/c1ccc(OCc2ccc(Cl)cc2)cc1,1,0,2,-8,25*,-3
CCOC(=O)C1CCCN(Cc2c(C(=O)N3CCCCC3)nc3c(C)cccn23)C1 (centres undefined),4,4,-5,11,-18,10
CCN=C1SC(C(=O)Nc2ccc(OC)cc2)CC(=O)N1CC (centres undefined),-20,5,32*,1,19,-1
Cc1ccc(C(=O)/C=C/c2cn(CC(O)CN3CCOCC3)c3ccccc23)cc1 (centres undefined),6,16*,2,20,1,-6
c1ccc(Oc2cc(-c3ccccc3)nc(-c3ccccc3)n2)cc1,26*,0,9,-7,3,-2

# From PubChem BioAssay
